Here are results for 5 compounds from PubChem BioAssay.

Calls of active or inactive are those of the source.

Experiment [1] is described as follows: small molecules captured by biotinylated probe aFSTL3 – biochemical, small-molecule microarray, fluorescence 635/667, stem cell growth factor project, primary screen (AID 1064).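 Note: measures binding of the biotinylated anti-FSTL3 antibody to printed compounds.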 As to conditions: higher = more signal.
Experiment [2] in a line: binders from COS7 lysate, DM2A8 probe, primary screen, torsin A project, cell lysate, small-molecule microarray, fluorescence 635/667 (AID 1065). Conditions: higher = more signal, COS7 lysate expressing mutant human TOR1A.
Experiment [3] in a line: small molecules captured by biotinylated probe aFGF2 – biochemical, small-molecule microarray, fluorescence 635/667, stem cell growth factor project, primary screen (AID 1067).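 Note: measures binding of biotinylated aFGF2 protein to printed compounds on slides; z-score merges feature fluorescence and signal-to-noise across triplicate slides.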 Conditions: higher = more signal.
A short description of experiment [4]: small molecules captured by biotinylated probe aFGF10 – biochemical, small-molecule microarray, fluorescence 635/667, stem cell growth factor project, primary screen (AID 1071).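 Note: score merges 667 nm spot intensity and signal to noise from triplicate slides.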 As to conditions: higher = more signal.
The target of experiment [5] is Neurogenic locus notch homolog protein 2 (Homo sapiens) (UniProt Q04721). As to the kind of experiment: small molecules binding Notch2 protein – biochemical, small-molecule microarray, 635 nm fluorescence, stem cell growth factors, primary screen (AID 1073). Conditions: higher = more signal.
Experiment [6] deals with Pro-neuregulin-1, membrane-bound isoform (Homo sapiens) (UniProt Q02297). The experiment in a line: small molecules binding neuregulin-1 protein – biochemical, small-molecule microarray, fluorescence 635/667, psychiatric disease protein project, primary screen (AID 1075).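 Note: score combines 667 nm spot fluorescence with signal to noise.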 Conditions: NRG1 binding, 635 nm fluorescence, higher = more signal.
The test system of experiment [7] is Neuregulin-1 EGF-like domain. The experiment in a line: small molecules binding NRG1 EGF domain – biochemical, small-molecule microarray, 635 nm fluorescence, primary screen (AID 1081).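 Note: binding of the protein to compounds printed on small-molecule microarray slides.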 Conditions: higher = more signal.
Experiment [8] in a line: FRG1 expression reporter modulators in myotubes – cell-based, C2C12 myotubes, firefly/Renilla luciferase, luminescence, FRG1 inhibition for FSHD, primary screen (AID 1084). As to conditions: FRG1 promoter luciferase, higher = more signal, called active from +8 up or from −8 down.
Experiment [9] in a line: small molecules captured by biotinylated probe aFST – biochemical, small-molecule microarray, fluorescence 635/667, stem cell growth factor project, primary screen (AID 1086).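 Note: score merges 667 nm fluorescence with signal-to-noise of each printed compound spot.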 As to conditions: higher = more signal.
Experiment [10] can be described thus: binders of probe aHhip on microarray, primary screen, stem cell growth factor project, biochemical, small-molecule microarray, fluorescence 635/667 (AID 1087).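 Note: score merges spot fluorescence at 667nm with spot signal to noise ratio.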 As to conditions: higher = more signal.
The subject of experiment [11] is PRMT1 (protein arginine N-methyltransferase 1). The experiment in a line: small molecules binding arginine methyltransferase PRMT1 – biochemical, small-molecule microarray, 635 nm fluorescence, primary screen (AID 1088).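 Note: binding of Prmt1 protein to compounds spotted on small-molecule microarray slides.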 Conditions: higher = more signal.
Experiment [12] can be described thus: growth effects on S. cerevisiae YJM789 – YJM789 clinical isolate, OD600, 24 h, basal, primary screen (AID 1089).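 Note: growth of clinical yeast isolate S. cerevisiae YJM 789 seeded 1000 cells per well; test concentration not given here.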 Conditions: higher = more signal, called active from +8 up or from −8 down.
Experiment [13] can be described thus: S. pombe growth modifiers, basal conditions – strain 972, OD600, 24 h, no modulator, primary screen (AID 1090).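 Note: basal condition with compound alone and no growth modifier present; test concentration not given here.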 As to conditions: S. pombe 972 growth, higher = more signal, called active from +8 up or from −8 down.
Experiment [14] is described as follows: budding yeast growth modifiers under rapamycin – strain BY4716, OD600, 96 h, primary screen (AID 1091). Note: test concentration not given here. Conditions: S. cerevisiae BY4716 + rapamycin, higher = more signal, called active from +8 up or from −8 down.
Experiment [15] addresses Torsin-1A-interacting protein 2 (Homo sapiens) (UniProt Q8NFQ8). As to the kind of experiment: small molecules binding lysate-expressed LULL1 – cell lysate, human LULL1 lysate, 635/667 nm fluorescence, primary screen (AID 1092).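 Note: probe is lysate of COS7 cells overexpressing human LULL1; score merges per-feature 667 nm fluorescence with signal-to-noise.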 Conditions: small-molecule microarray, hLULL1 lysate binding, 635 nm fluorescence; higher = more signal.
A short description of experiment [16]: optical density change of DRC41 E. coli – strain DRC41, OD650, 24 h, E. coli filamentation project, primary screen (AID 1093).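 Note: MC1000 strain lacking acrAB efflux and sulA so SOS filamentation is blocked; test concentration not given here.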 Conditions: E. coli DRC41 growth, higher = more signal, called active from +8 up or from −8 down.
Experiment [17] is described as follows: probe aLefty2 binding to arrayed compounds – biochemical, biotinylated probe, 635/667 nm fluorescence, primary screen (AID 1094).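 Note: score merges spot fluorescence near 667 nm with spot signal-to-noise ratio.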 Conditions: small-molecule microarray, higher = more signal.
Experiment [18] has as its system Noggin (protein binding on small-molecule microarray). The experiment in a line: small molecules binding Noggin protein – biochemical, 635/667 nm fluorescence, primary screen (AID 1095).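 Note: score merges 667 nm feature fluorescence with signal to noise over triplicate slides.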 As to conditions: 635 nm fluorescence, higher = more signal.
Experiment [19] deals with Neurogenic locus notch homolog protein 3 (Homo sapiens) (UniProt Q9UM47). As to the kind of experiment: small molecules binding NOTCH3 protein – biochemical, 635/667 nm fluorescence, primary screen (AID 1096). As to conditions: small-molecule microarray, 635 nm fluorescence, higher = more signal.
Experiment [20] in a line: probe aEGFR binding to arrayed compounds – biochemical, biotinylated probe, 635/667 nm fluorescence, primary screen (AID 1097).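 Note: probe is a biotinylated anti-EGFR antibody binding compounds printed on slides; score combines fluorescence near 667 nm and signal to noise of each spot.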 Conditions: small-molecule microarray, higher = more signal.

Chain of Neurogenic locus notch homolog protein 2 (Homo sapiens) (Q04721 whole entry, looked up, canonical isoform): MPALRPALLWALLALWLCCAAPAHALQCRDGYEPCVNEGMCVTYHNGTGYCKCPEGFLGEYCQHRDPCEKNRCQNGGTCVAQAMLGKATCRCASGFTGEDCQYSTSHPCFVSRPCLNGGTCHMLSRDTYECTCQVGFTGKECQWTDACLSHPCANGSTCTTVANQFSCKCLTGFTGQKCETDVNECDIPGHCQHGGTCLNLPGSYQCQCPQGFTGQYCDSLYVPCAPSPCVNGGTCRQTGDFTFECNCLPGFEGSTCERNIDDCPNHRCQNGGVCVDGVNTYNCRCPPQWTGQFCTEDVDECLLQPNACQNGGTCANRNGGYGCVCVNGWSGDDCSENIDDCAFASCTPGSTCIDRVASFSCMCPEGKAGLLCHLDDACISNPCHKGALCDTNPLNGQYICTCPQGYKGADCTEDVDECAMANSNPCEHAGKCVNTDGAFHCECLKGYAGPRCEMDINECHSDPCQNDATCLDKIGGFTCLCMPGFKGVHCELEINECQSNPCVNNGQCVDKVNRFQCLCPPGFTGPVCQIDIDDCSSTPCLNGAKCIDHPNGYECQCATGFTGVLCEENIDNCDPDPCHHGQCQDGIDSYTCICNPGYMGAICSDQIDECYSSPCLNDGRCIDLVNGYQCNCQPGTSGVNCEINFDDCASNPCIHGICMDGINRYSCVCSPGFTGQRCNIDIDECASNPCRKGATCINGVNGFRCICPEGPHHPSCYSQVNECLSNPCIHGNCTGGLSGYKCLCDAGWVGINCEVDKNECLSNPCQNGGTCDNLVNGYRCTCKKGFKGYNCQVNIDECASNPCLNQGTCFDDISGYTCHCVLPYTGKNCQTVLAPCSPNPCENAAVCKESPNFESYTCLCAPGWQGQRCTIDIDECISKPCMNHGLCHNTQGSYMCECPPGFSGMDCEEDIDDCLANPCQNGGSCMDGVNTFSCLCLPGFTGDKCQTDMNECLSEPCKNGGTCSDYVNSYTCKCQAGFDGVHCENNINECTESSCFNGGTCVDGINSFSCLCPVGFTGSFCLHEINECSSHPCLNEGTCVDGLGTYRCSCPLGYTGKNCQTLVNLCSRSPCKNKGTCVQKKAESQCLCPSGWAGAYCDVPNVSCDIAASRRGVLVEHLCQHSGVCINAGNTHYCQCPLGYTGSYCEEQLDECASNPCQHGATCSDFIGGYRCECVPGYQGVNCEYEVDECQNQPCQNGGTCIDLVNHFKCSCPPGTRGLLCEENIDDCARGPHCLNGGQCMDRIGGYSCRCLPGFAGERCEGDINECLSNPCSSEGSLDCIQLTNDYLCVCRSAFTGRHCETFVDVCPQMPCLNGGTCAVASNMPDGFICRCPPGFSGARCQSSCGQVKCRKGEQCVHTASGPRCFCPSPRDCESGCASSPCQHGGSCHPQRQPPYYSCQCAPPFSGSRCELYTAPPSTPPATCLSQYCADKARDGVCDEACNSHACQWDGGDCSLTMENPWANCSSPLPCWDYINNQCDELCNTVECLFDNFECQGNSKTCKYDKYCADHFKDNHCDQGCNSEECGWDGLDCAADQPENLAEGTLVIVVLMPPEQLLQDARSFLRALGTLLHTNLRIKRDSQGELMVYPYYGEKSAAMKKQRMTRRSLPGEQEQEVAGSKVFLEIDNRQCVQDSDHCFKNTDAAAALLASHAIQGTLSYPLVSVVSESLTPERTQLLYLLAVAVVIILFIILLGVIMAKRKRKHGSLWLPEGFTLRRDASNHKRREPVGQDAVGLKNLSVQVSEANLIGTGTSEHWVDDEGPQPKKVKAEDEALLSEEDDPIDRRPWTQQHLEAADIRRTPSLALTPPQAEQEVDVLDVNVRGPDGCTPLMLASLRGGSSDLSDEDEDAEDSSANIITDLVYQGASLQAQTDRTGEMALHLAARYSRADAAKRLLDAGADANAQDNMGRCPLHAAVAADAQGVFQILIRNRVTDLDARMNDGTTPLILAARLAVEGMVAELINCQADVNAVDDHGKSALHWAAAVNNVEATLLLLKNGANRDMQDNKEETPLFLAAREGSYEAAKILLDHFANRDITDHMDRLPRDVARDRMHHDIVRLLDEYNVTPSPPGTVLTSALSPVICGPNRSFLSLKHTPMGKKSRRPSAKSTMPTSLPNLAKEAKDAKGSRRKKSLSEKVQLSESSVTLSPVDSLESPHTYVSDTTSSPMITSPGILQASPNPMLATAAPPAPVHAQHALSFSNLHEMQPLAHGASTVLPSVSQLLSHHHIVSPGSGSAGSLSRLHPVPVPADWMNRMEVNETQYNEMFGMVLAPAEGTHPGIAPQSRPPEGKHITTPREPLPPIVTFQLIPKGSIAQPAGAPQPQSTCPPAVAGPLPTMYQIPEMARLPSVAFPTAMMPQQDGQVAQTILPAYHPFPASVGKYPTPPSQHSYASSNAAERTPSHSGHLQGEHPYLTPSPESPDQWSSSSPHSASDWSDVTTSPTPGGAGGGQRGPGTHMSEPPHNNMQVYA
Chain of Torsin-1A-interacting protein 2 (Homo sapiens) (Q8NFQ8 whole entry, looked up): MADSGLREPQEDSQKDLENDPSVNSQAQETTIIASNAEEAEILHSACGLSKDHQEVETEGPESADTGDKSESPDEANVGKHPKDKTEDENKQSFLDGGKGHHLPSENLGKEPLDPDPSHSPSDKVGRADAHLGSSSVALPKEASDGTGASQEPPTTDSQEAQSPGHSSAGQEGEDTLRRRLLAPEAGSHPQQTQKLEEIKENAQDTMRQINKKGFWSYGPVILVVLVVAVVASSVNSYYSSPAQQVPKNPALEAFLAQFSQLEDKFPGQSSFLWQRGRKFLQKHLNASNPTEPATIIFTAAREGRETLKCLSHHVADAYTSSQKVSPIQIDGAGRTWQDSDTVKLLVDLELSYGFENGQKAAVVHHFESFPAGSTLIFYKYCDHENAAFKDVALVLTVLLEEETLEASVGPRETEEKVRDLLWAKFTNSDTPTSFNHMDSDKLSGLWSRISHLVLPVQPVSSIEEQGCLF
Chain of Pro-neuregulin-1, membrane-bound isoform (Homo sapiens) (Q02297 whole entry, looked up, the tested form may be a part, canonical isoform): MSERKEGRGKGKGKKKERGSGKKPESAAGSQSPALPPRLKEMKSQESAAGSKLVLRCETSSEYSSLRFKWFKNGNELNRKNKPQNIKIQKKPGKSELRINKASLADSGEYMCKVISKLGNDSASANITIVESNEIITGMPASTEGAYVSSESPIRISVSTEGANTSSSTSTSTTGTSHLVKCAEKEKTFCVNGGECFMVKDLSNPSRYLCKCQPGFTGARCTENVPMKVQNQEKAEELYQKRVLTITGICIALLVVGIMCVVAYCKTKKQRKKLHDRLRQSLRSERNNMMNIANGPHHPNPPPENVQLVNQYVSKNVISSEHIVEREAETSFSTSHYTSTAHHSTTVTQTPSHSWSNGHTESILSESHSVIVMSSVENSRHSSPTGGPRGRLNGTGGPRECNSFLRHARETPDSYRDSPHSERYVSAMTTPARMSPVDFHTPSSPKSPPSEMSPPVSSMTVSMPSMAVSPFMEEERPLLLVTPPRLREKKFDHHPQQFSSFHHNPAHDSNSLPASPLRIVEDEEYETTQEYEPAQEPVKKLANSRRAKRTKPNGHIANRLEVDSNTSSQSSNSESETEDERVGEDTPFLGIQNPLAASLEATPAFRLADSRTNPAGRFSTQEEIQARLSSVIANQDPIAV

Turning to `O=C1OC[C@@H](c2ccccc2)N2CC(/C=C/c3ccccc3)=CC12` (stereo not given in full), the composite z-score in experiment [1] was 0.528; in [2] it was -0.477; in experiment [3], -0.222; in experiment [4] it was -0.77; in [5], -1.18; in [6], -0.586. Besides, the composite z-score in experiment [7] is 0.219; in experiment [9] it was -1.31; in [10], -0.268; in experiment [11], -1.07; in [15], -0.79; in experiment [17] it was -0.158. Further, the figures for the composite z-score in experiment [18], in experiment [19] and in [20] were -1.37, -0.0841 and -0.425, respectively. Also, the z-score in experiment [8] is -0.639 (inactive); in experiment [12], 0.0482 (inactive); in [13] it was -1.27 (inactive); in experiment [14], 0.321 (inactive); in experiment [16], 0.701 (inactive).

Turning to `CC1CC/C=C\[C@H]2OC34C=CCN(C(C)C)C(=O)[C@H]3N(CCCCCO)C(=O)[C@@H]4C2C(=O)O1` (stereo not given in full), the composite z-score in experiment [1] was 0.4; in experiment [2], -1.06; in experiment [3] it was -0.0996; in experiment [4], -0.47; in [5], -0.704; in [6], -0.187. In addition, the composite z-score in [7] is 0.0093; in experiment [9] it was -0.386; in experiment [10], -0.191; in [11], -0.897; in [15] it was -0.573; in experiment [17], -0.139. The composite z-score in [18] is -1.43; in [19] it was -0.208; in experiment [20], -0.281. Also, the z-score in experiment [8] is 0.371 (inactive); in [12], -0.104 (inactive); in [13] it was -0.931 (inactive); in experiment [14] it was -0.958 (inactive); in experiment [16], 0.827 (inactive).

For the compound `C=C(CCCC)/C(=C/C[C@@H](OC(C)=O)c1ccc(CO)o1)c1cc(C(=O)OC)ccc1OC`, the composite z-score was -0.557 in experiment [1]; 0.273 in [2]; -0.0985 in experiment [3]; 0.866 in experiment [4]; 0.621 in [5]; 1.01 in [6]. Further, the composite z-score is 1.28 in experiment [7]; 0.435 in experiment [9]; 0.0826 in experiment [10]; 1.57 in experiment [11]; 2.75 in experiment [15]; -0.134 in experiment [17]. For the same compound, the figures for the composite z-score in experiment [18], in experiment [19] and in [20] were 1.44, 1.06 and 0.021, respectively. The z-score was -0.129 (inactive) in experiment [8]; 0.562 (inactive) in experiment [12]; -0.911 (inactive) in experiment [13]; 0.28 (inactive) in experiment [14]; -0.12 (inactive) in experiment [16].

On to `NC(=O)NCC#Cc1ccc2c(c1)[C@]1(C(=O)N2)[C@H](c2ccc(O)cc2)N2[C@H](c3ccccc3)[C@H](c3ccccc3)OC(=O)[C@H]2[C@@H]1C(=O)Nc1nc2ccccc2s1`, for which the composite z-score in experiment [1] was 0.289; in experiment [2], 0.21; in [3], -0.0222; in [4], 0.478; in experiment [5] it was 0.768; in experiment [6] it was 0.434. Also, the composite z-score was 0.633 in [7]; 0.185 in [9]; 0.0881 in experiment [10]; 1.39 in experiment [11]; 1.07 in experiment [15]; 0.122 in experiment [17]. The composite z-score in [18] was 1.05; in experiment [19] it was 0.362; in experiment [20], -0.0975. Also, the z-score in experiment [8] was 0.63 (inactive); in experiment [12], 4.88 (inactive); in [13], 4.35 (inactive); in experiment [14], 8.57 (active); in experiment [16] it was 1.06 (inactive).

On to `CN(C)CCCCNC(=O)[C@H]1C[C@H]2C(=O)N[C@@H](CCCCN(C)C)C(=O)N2[C@H]1c1cccc(OCCO)c1`, for which the composite z-score is -0.852 in [1]; 1.25 in [2]; 0.0025 in experiment [3]; 1.02 in experiment [4]; 0.591 in experiment [5]; 0.839 in [6]. Further, the composite z-score in experiment [7] was 1.32; in experiment [9], 0.402; in experiment [10], -0.381; in experiment [11], 1.53; in experiment [15], 2.74; in experiment [17], -0.0474. Further, the composite z-score in experiment [18] was 1.38; in experiment [19], 0.993; in experiment [20] it was -0.219. The z-score in [8] is -0.275 (inactive); in experiment [12] it was 0.328 (inactive); in experiment [13] it was 1.22 (inactive); in experiment [14] it was -0.378 (inactive); in experiment [16] it was -0.0359 (inactive).
